Assay [1] has as its system Plasmodium falciparum Sir2 (PF13_0152, Sir2A). Nature of the assay: pfSir2 binders on small-molecule microarrays, primary screen, biochemical, small-molecule microarray, 635 nm fluorescence (AID 1098).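 Note: score merges spot fluorescence intensity with its signal-to-noise ratio.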 As to conditions: small-molecule microarray binding, fluorescence 635 nm; higher = more signal.
Assay [2] can be described thus: small-molecule microarray binders of probe aDKK1, primary screen, biochemical, biotinylated probe, 635/667 nm fluorescence (AID 1099).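 Note: score merges 667nm spot fluorescence with signal to noise across triplicate slides; reference of the scale not given here.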 The following applies: higher = more signal.
The nature of assay [3]: small-molecule microarray binders of probe aCHRDL2, primary screen, biochemical, biotinylated probe, 635/667 nm fluorescence (AID 1100). As to conditions: higher = more signal.
Assay [4] can be described thus: splicing luciferase reporter signal modulators, primary screen, spliceosome inhibition project, cell-based, HEK293, splice +/- reporter (AID 1101).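 Note: HEK293 cells carrying a splicing-competent luciferase reporter gene; test concentration not given here.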 The following applies: luminescence, 24 h, higher = more signal, called active from +8 up or from −8 down.
For assay [5], the target named is Fibroblast growth factor 10 (Homo sapiens) (UniProt O15520). The assay is described as follows: FGF10 binders on small-molecule microarrays, primary screen, biochemical, small-molecule microarray, 635 nm fluorescence (AID 1102). The following applies: FGF10 binding, fluorescence 635 nm, higher = more signal.
Assay [6] has as its system glycogen synthase kinase-3 (GSK3A per assay name; protocol says GSK3B). Nature of the assay: GSK3 binders on small-molecule microarrays, primary screen, biochemical, small-molecule microarray, 635 nm fluorescence, GSK3A (AID 1103). Note: the record names both GSK3A and GSK3B. As to conditions: small-molecule microarray binding, fluorescence 635 nm; higher = more signal.
Assay [7] addresses Epidermal growth factor receptor (Homo sapiens) (UniProt P00533). Nature of the assay: EGFR binders on small-molecule microarrays, primary screen, biochemical, small-molecule microarray, 635 nm fluorescence (AID 1104).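 Note: score merges 667 nm emission intensity with spot signal to noise over triplicate slides.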 As to conditions: EGFR binding, higher = more signal.
The target in assay [8] is Follistatin-related protein 3 (Homo sapiens) (UniProt O95633). The assay is described as follows: FSTL3 binders on small-molecule microarrays, primary screen, biochemical, small-molecule microarray, 635 nm fluorescence (AID 1105).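 Note: score merges emission near 667 nm and signal to noise per printed spot across three slides.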 As to conditions: FSTL3 binding, higher = more signal.
The target of assay [9] is Dickkopf-related protein 1 (Homo sapiens) (UniProt O94907). The assay is described as follows: DKK1 binders on small-molecule microarrays, primary screen, biochemical, small-molecule microarray, 635 nm fluorescence scan (AID 1106).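 Note: score merges emission near 667 nm with signal to noise over three replicate slides.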 As to conditions: DKK1 binding, higher = more signal.
Assay [10] relates to Inhibin beta A chain (activin A). The assay is described as follows: INHBA (activin A) binders on microarrays, primary screen, biochemical, small-molecule microarray, 635 nm fluorescence scan (AID 1107).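 Note: mouse activin A protein probed at 4.33 µg/mL on printed slides; score merges bound-protein fluorescence near 667 nm with spot signal-to-noise.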 As to conditions: small-molecule microarray binding, higher = more signal.

Each structure is given as a SMILES string. The source made the active and inactive calls.

Chain of Dickkopf-related protein 1 (Homo sapiens) (O94907 whole entry, looked up): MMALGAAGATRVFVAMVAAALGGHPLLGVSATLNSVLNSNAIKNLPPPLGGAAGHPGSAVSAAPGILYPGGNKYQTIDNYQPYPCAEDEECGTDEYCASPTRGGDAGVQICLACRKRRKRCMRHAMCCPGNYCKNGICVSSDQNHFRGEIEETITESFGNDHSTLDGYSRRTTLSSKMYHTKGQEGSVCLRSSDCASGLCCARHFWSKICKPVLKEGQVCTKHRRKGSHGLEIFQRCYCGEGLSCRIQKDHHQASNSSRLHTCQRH
Chain of Follistatin-related protein 3 (Homo sapiens) (O95633 whole entry, looked up): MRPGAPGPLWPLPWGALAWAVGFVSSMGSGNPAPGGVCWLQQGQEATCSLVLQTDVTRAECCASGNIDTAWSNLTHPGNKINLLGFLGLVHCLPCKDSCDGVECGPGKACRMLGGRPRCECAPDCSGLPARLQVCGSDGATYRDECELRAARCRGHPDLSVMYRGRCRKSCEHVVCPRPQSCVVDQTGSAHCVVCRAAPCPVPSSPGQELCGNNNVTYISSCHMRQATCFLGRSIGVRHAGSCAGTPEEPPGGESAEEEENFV
Chain of Fibroblast growth factor 10 (Homo sapiens) (O15520 whole entry, looked up): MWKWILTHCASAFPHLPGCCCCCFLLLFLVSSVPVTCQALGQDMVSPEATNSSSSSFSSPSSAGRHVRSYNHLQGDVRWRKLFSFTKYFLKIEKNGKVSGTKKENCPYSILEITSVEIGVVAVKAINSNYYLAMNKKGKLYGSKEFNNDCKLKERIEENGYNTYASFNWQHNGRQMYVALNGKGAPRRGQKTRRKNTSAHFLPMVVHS
Chain of Epidermal growth factor receptor (Homo sapiens) (P00533 whole entry, looked up): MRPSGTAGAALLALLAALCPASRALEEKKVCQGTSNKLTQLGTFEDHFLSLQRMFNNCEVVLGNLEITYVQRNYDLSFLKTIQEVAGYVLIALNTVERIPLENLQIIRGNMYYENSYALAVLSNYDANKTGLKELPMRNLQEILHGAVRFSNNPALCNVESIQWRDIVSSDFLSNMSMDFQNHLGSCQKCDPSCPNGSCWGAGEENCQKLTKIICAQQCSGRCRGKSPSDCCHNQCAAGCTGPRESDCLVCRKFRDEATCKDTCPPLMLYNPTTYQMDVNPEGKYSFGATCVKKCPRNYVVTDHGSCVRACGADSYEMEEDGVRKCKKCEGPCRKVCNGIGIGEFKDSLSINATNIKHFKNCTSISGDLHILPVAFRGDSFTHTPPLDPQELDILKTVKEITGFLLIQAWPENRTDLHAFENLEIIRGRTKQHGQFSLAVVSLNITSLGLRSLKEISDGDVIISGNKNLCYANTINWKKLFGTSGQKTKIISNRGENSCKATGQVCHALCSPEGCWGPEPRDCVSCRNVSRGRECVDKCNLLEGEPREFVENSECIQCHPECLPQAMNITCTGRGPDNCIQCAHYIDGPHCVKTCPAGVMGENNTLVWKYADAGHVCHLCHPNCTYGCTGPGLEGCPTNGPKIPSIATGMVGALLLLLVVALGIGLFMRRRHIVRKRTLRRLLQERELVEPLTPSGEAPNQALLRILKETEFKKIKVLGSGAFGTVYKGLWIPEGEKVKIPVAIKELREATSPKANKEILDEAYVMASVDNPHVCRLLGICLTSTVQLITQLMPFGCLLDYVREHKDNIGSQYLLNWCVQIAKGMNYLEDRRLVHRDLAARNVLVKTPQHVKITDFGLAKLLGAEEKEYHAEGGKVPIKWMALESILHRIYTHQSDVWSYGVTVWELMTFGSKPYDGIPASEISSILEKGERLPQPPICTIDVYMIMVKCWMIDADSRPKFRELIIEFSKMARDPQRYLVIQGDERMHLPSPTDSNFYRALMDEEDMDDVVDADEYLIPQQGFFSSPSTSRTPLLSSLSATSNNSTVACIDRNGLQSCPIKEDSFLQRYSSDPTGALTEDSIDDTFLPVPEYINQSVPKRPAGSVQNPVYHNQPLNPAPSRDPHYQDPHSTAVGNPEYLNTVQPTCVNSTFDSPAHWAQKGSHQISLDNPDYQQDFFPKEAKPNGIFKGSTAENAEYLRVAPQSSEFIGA

Regarding `COC(=O)[C@@]1(Cc2ccc(F)cc2)[C@H]2c3cc(C(=O)N4CCCC4)n(CCc4c[nH]c5ccccc45)c3C[C@H]2CN1C(=O)c1ccccc1`, the composite z-score in [1] was found to be 0.539; in [2], 0.948; in assay [3] it was 1.03; in assay [5], 0.894; in [6], 1.32; in assay [7], 0.549. Besides, the composite z-score in assay [8] stood at 1.21; in [9], 0.113; in assay [10], 0.834. Further, the z-score in assay [4] is -0.593 (inactive).
With `Cc1ccccc1C(O)C1C=CC2C(=O)NC(=O)C2N1Nc1ccccn1` (stereo not given), the composite z-score in [1] is 0.105; in [2] it was 0.145; in [3] it was 0.397; in assay [5], -0.209; in assay [6], 0.0301; in assay [7] it was 0.262. For the same compound, the composite z-score stood at 0.056 in assay [8], 0.144 in assay [9] and 0.605 in [10]. Further, in [4], the z-score was 1.55 (inactive).
As for `Cc1ccc(N2C(=O)c3ccccc3[C@@H](C(=O)NCCCN(C)C)[C@@H]2c2ccc(CO)cc2)nc1`, the composite z-score in assay [1] was 0.451; in [2], 1.51; in [3], 0.824; in [5] it was -0.514; in [6] it was -0.298; in [7], 0.239. Moreover, the composite z-score in assay [8] was 0.102; in [9], -0.06; in [10], -0.153. Also, the z-score in [4] is -0.556 (inactive).
`COc1ccccc1CN1C(=O)c2ccccc2[C@](Cc2ccccc2I)(C(=O)O)[C@@H]1c1ccc(CO)cc1`: the composite z-score stood at 1.19 in assay [1]; 0.552 in assay [2]; 0.485 in assay [3]; 1.2 in assay [5]; 0.941 in assay [6]; 0.719 in assay [7]. In addition, the composite z-score came out at 0.993 in assay [8], 0.441 in [9] and 0.933 in [10]. Also, in assay [4], the z-score is -0.498 (inactive).
On to `C=CC[C@@]1(C(=O)NCCCOC)N=C(c2ccc(OCCCO)cc2)O[C@@H]1c1ccccc1`, for which the composite z-score was 1.7 in assay [1]; 2.31 in assay [2]; 1.36 in assay [3]; 0.311 in assay [5]; 0.326 in assay [6]; -0.848 in assay [7]. Moreover, the composite z-score in [8] was -0.439; in [9] it was -0.666; in [10], 0.923. In addition, in [4], the z-score was -1.39 (inactive).
As for `CCCC=C(CCC)[C@@H](NC(=O)C(C)(C)C)c1ccc(C(=O)OC)cc1`, the composite z-score in [1] is -0.0973; in [2] it was 1.13; in assay [3], 1.06; in [5] it was -0.129; in assay [6] it was -0.107; in [7], -0.0375. Besides, the composite z-score in assay [8] is 0.11; in assay [9] it was -0.58; in [10], 0.757. The z-score in assay [4] was -0.58 (inactive).
As to `C=CCC(OC(C)=O)[C@@H]1[C@@H](N(Cc2cc3ccccc3o2)C(=O)Cc2ccc(F)cc2)c2cc(OCCCO)ccc2N1C(=O)Cc1ccc2ccccc2c1` (stereo not given in full), the composite z-score in assay [1] is -0.255; in assay [2], -0.203; in assay [3] it was 0.426; in assay [5] it was -0.108; in assay [6], -0.657; in [7], -0.805. The values for the composite z-score in assay [8], in assay [9] and in assay [10] were -0.656, -0.607 and 0.779, respectively. For the same compound, the z-score in assay [4] was -0.123 (inactive).
For the compound `NC(=O)NCC#Cc1ccc2c(c1)[C@]1(C(=O)N2)[C@H](C(=O)N2CCN(c3ncccn3)CC2)[C@H]2C(=O)O[C@H](c3ccccc3)[C@H](c3ccccc3)N2[C@@H]1c1ccc(O)cc1`, the composite z-score is 0.615 in [1]; 0.287 in assay [2]; 0.208 in assay [3]; 1.21 in [5]; -0.0752 in assay [6]; 0.755 in assay [7]. For the same compound, the results for the composite z-score in assay [8], in assay [9] and in assay [10] were 1.41, 0.704 and -0.131, respectively. For the same compound, the z-score in assay [4] was -0.534 (inactive).
For the compound `CCOC(=O)C[C@H]1[C@H](OC(=O)c2ccc(-c3ccccc3)cc2)[C@@H](NC(=O)CC(C)C)c2cc(OCCCO)ccc2N1C(=O)c1ccc2ccccc2n1`, the composite z-score in [1] is 0.988; in assay [2], -0.239; in [3], -0.39; in assay [5], 0.636; in assay [6], 0.0685; in assay [7], 0.239. Besides, the composite z-score in assay [8] is 0.47; in assay [9] it was 0.273; in assay [10] it was 0.0746. The z-score in [4] was -0.725 (inactive).
On to `O=C(O)[C@@H]1C[C@@H]2C(=O)N3CCC[C@H]3C(=O)N2[C@@H]1c1ccc(O)cc1`, for which the composite z-score in [1] was 1.51; in assay [2], 0.857; in assay [3] it was 0.11; in assay [5], 0.196; in assay [6], 0.762; in [7], 0.426. The composite z-score in assay [8] was determined as 0.987; in assay [9] it was 0.975; in [10] it was 0.852. Further, in assay [4], the z-score was -2.2 (inactive).
For `COc1ccc([Si](C)(C)[C@@H]2[C@@H](CC(=O)N3Cc4ccccc4C[C@H]3CO)O[C@]3(C(=O)N(Cc4ccc(N5C(=O)c6cccc7cccc5c67)cc4)c4ccccc43)[C@H]2C)cc1`, the composite z-score in assay [1] is 0.68; in assay [2], -0.0502; in assay [3] it was -0.0445; in assay [5], 1.31; in assay [6], 1.27; in [7], 1.2. The values for the composite z-score in assay [8], in assay [9] and in assay [10] were 1.24, 1.12 and 0.772, respectively. For the same compound, the z-score in [4] is 1.54 (inactive).
With `C=CCOC(=O)[C@@H]1[C@H]2C(=O)O[C@H](c3ccccc3)[C@H](c3ccccc3)N2[C@H](c2ccc(OCCOC(=O)[C@@H]3C[C@@H]4C(=O)N[C@@H](CCCC[N+](C)(C)C)C(=O)N4[C@@H]3c3ccc(O)cc3)cc2)[C@@]12C(=O)Nc1ccc(I)cc12`, the composite z-score in assay [1] is 0.822; in [2], -0.178; in assay [3], -0.18; in assay [5], 1.18; in assay [6], 1.24; in assay [7] it was 0.49. The composite z-score in [8] is 1.41; in assay [9], 0.776; in [10], 0.192. In addition, in assay [4], the z-score is 0.527 (inactive).
For `COC(=O)c1c(CC[C@@H](CO)NC(=O)N2CCC[C@H]2Cn2cc(C3(O)CCCCC3)nn2)oc(C(C)=O)c1C(=O)OC`, the composite z-score was 1.65 in assay [1]; -0.152 in [2]; -0.404 in assay [3]; 0.955 in assay [5]; 0.56 in [6]; 0.197 in assay [7]. The composite z-score in assay [8] was 0.742; in assay [9] it was 0.336; in [10], 0.0806. Besides, in assay [4], the z-score is -0.503 (inactive).
Take `CC(C)c1ccc(NN2C(C(O)c3ccc(C#N)cc3)C=CC3C(=O)N(c4ccccc4)C(=O)C32)cc1` (stereo not given): the composite z-score in assay [1] came out at 1.28; in assay [2], 0.935; in assay [3], 0.836; in assay [5], 0.98; in assay [6], 0.888; in [7], 0.397. The composite z-score in assay [8] was 1.24; in assay [9], -0.103; in [10] it was 1. Also, the z-score in assay [4] is 0.44 (inactive).
`COCC(=C=CC[C@H](O)c1ccc(CO)o1)CCO`: the composite z-score in assay [1] is 1.39; in [2], 0.0057; in assay [3], -0.336; in assay [5], 1.52; in assay [6], 0.654; in assay [7], -0.294. The composite z-score came to 1.19 in assay [8], 0.352 in [9] and 0.569 in assay [10]. In addition, the z-score in assay [4] is 0.191 (inactive).
Regarding `O=C1C2C=CC(C(O)C3CC=CCC3)N(Nc3ccccc3)C2C(=O)N1c1ccccc1` (stereo not given), the composite z-score in assay [1] was found to be 1.33; in assay [2] it was 1.13; in assay [3], 1.12; in assay [5], 0.154; in assay [6] it was 0.466; in assay [7], 0.303. The figures for the composite z-score in [8], in assay [9] and in assay [10] were 1.03, 0.333 and 1.68, respectively. The z-score in [4] is -0.225 (inactive).
In the case of `CC(C)C(O)C1C=CC2C(=O)N(c3ccccc3)C(=O)C2N1Nc1ccccc1` (stereo not given), the composite z-score in [1] came to 1.06; in assay [2], 0.584; in [3] it was 0.432; in [5], 1.22; in [6] it was 0.0942; in assay [7] it was 0.34. The composite z-score in assay [8] is 1.41; in [9] it was -0.0988; in assay [10] it was 0.326. In addition, the z-score in assay [4] was -0.307 (inactive).

Values taken from PubChem BioAssay.
